HP1b binding inh: blocks HP1-beta chromodomain binding to methylated histone tails. P83916. AlphaScreen HP1-beta / biotin-H3K9me3 peptide binding. Potency, µM (series often up to 114 µM), without a hit: top-dose activity change, negative = inhibition, hits mostly inhibitors. 390,000 compounds, 0.56% hits. AID 540317; also: potency is read from the fitted curve at half-maximal effect; nearly all actives have a fitted effect of over 70% in size
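Compound inhibition of the preformed complex between 50 nM HP1-beta and 50 nM biotinylated H3K9me3 peptide was read by AlphaScreen. Buffer was PBS pH 7.4 with 0.01% Tween-20. Incubations ran 30 min at room temperature, with 10 ug/mL donor/acceptor beads.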
CtBP-E1A inh: CtBP/E1A binding inhibition. AlphaScreen GST-E1A/His-CtBP binding, 1536-well; stronger effect = lower value. activity change, % (test concentration not listed). 340,000 compounds, 0.49% hits. AID 651724; in the data active = activity change below about -65%; inconclusive = mostly about -30% to -63%; also: % is scaled to controls: 0 for no effect and ±100 for the full control effect
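Steps: dispense buffer (Tris pH 8.0, NaCl 300 mM, TCEP 1 mM, BSA, Tween 20); add 5X protein mix (GST-E1A, His-CtBP, 125 nM each); pin 23 nL compound; 2 h at 37 °C, dark; add 5X beads (50 ug/mL); 1 h; read.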
JMJD2A Tudor: inhibitors of human JMJD2A Tudor domain; AlphaScreen JMJD2A-Tudor / H3K4me3 peptide binding; Potency, µM (doses to about 114 µM), without a hit: at the highest dose activity change, negative = inhibition, most hits filed as inhibitors; 390,000 compounds, 4.4% hits; AID 504339; also: potency is read from the fitted curve at half-maximal effect; % is scaled to controls: 0 for no effect and ±100 for the full control effect; nearly all actives have a fitted effect of over 50% in size
G9a block: blocks human histone lysine methyltransferase G9a | Q96KQ7 | G9a H3K9 monomethylation, AlphaScreen, 2 h | Potency, µM (titrated, usually from 102 µM), for the others: at the top dose activity, negative = inhibition, usual class: inhibitors | 350,000 compounds, 8.8% hits; also: potency is read from the fitted curve at half-maximal effect; % is scaled to controls: 0 for no effect and ±100 for the full control effect; nearly all actives have a fitted effect of over 75% in size
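Enzyme 20 nM + cpd, 15 min RT; add b-H3K9 pep 500 nM / SAM 20 uM; 2 h RT; anti-H3K9me1 Ab 0.5 ug/mL + SA donor / anti-rabbit acceptor beads 20 ug/mL each, 10 min; AlphaScreen read.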
Six1-Eya2 blk: inhibitors of human Six1/Eya2 interaction; Q15475+O00167; AlphaScreen GST-Six1/His-Eya2 binding, biochemical; stronger effect = lower value; activity change, % (test concentration not listed); 360,000 compounds, 0.56% hits; in the data active = activity change below about -65%; inconclusive = mostly about -30% to -63%; also: % is scaled to controls: 0 for no effect and ±100 for the full control effect
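Six1/Eya2 binding was read as AlphaScreen signal after compounds were pinned into GST-Six1 plus His-tagged Eya2 (5X stock 250/500 nM) in pH 8.0 Tris/NaCl/TCEP buffer, beads added, then incubated 1 h, 37 C, dark.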
BAZ2B block: inhibitors of human BAZ2B bromodomain | 360,000 compounds, 4.4% hits | Q9UIF8 | AID 504333 | Potency, µM (series often up to 114 µM), without a hit: at the highest dose activity change, negative = inhibition, actives largely listed as inhibitors | AlphaScreen BAZ2B-H3K14Ac peptide displacement; also: potency is read from the fitted curve at half-maximal effect; % is scaled to controls: 0 for no effect and ±100 for the full control effect; nearly all actives have a fitted effect of over 60% in size
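Multi-concentration screen (max 110 uM) measuring displacement of acetylated histone H3 peptide from BAZ2B by AlphaScreen, using 50 nM protein, 50 nM peptide and 10 ug/mL streptavidin donor plus Ni-chelate acceptor beads.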
An asterisk follows results filed as active; ? = inconclusive; . = no result shown; ! = repeats disagree; [ ] = dose if it differs, or a comment. Most compounds without a hit are left out; they make up all but 10% or so of the library. Unless noted, calls follow the shape of the dose curve; as a rule, active = well fitted inhibition curve with a large enough effect; inconclusive = small, poorly fitted or top-dose-only effect; inactive = no such curve, though single readings can be large or run the other way.

SMILES	HP1b binding inh	CtBP-E1A inh	JMJD2A Tudor	G9a block	Six1-Eya2 blk	BAZ2B block
Cn1ccc2cc(-c3csc(N4CCC(C(N)=O)CC4)n3)ccc21	50%	.	-7%	-25%[12.7 µM]	.	50µM*
Cc1ccc(C(=O)Nc2ccc(C(=O)N/N=C/c3ccncc3)cc2)cc1	.	.	.	32µM*	.	?
Cc1ccc(Cl)c2c1NC(=O)C2(O)CC(=O)c1ccccc1O (centres undefined)	19%	-2	5%	14µM*	0	-13%
CN1N/C(=C\c2ccccc2)N=C2C(=O)N(C)C(=O)N=C21	20%[57 µM]	.	-22%[57.1 µM]	.	.	.
Cc1ccc(/C=N/Nc2ccnc3cc(Cl)ccc23)c(C)c1	-1%	4	22µM*	?	-1	?
COC(=O)c1ccc(-n2nnc(-c3nc(-c4ccccc4Cl)no3)c2C)cc1	41%	.	2%	10%[59 µM]	.	-2%
O=[N+]([O-])c1cc([N+](=O)[O-])c2cccnc2c1Oc1ccccc1O	71µM*	?	22µM*	3.2µM*	-65*	28µM*
O=C(Nc1cccc2[nH]ncc12)NS(=O)(=O)c1ccccc1	37%	.	-5%	40µM*	-13	?
COc1cc(/C=N/S(=O)(=O)CCc2ccccc2)cc(OC)c1O	13%	-22	-9%	50µM*	9	-23%
COC(=O)C(NS(N)(=O)=O)C(C)C (centres undefined)	35%	.	-12%	.	.	.
CCOC(=O)c1c(NC(=S)NCC2CCCO2)sc(C)c1C (centres undefined)	?	1	?	4.5µM*	0	.
Cc1sc2nc3ccc(N4CCCC4)nn3c(=O)c2c1C	11%	-3	-10%	35µM*	-26	-2%
O=C(Nc1nnc(S(=O)(=O)N2CCCC2)s1)c1ccccc1Br	52%	-1	?	?	-8	7.1µM*!
O=S(=O)(NCC(c1cccnc1)N1CCN(c2ccccc2)CC1)c1cccs1 (centres undefined)	0%	-2	-26%	?	-11	?
CCOC(=O)c1c(C)[nH]c(CCC(=O)NC(C)c2ccccc2)c1C (centres undefined)	18%[57 µM]	.	-13%	-27%[59 µM]	.	-3%
O=[N+]([O-])c1ccc2nc(NCCCO)nc(-c3ccccc3)c2c1	?	-23	?	0%[59 µM]	-19	-4%
Cc1cc(NC(=O)CCC(=O)N(Cc2ccco2)C2(C(=O)NC3CCCCC3)CCN(C)CC2)no1	-8%	-1	-12%	0%	3	3%
CCOC(=O)N1CCN(CC(=O)c2c[nH]c3ccc(F)cc23)CC1	.	.	.	50µM*	.	4%
COc1ccc(-c2nn3c(-c4ccco4)nnc3s2)cc1OC	-21%	-86*	-5%[11.4 µM]	7%[12.7 µM]	-78*	3%
COc1ccc(NC2(c3ccc(Cl)cc3)C(=O)c3ccccc3C2=O)cc1	14µM*	-12	56µM*	28µM*	-14	14µM*
O=C1CN(C(=O)C2CCCCC2)C(c2ccccc2)c2cc(F)ccc2N1 (centres undefined)	12%	.	-28%	-4%[59 µM]	.	-3%
COc1ccc(OC)c(/C(C)=N/Nc2ccc(C(=O)O)cc2)c1	27%	2	-7%	14µM*	-2	-22%
CSc1nc2c(c(=O)[nH]c(=O)n2C)n1Cc1ccccc1Cl	17%	-5	-14%	.	4	-3%
COc1ccc(CNCc2ccccc2)cc1COc1ccc(NC(C)=O)cc1	21%	.	-18%	.	.	.
COc1ccc(C(=O)NCC(=O)OC(C(=O)Nc2cc(C(F)(F)F)ccc2Cl)c2ccccc2)cc1OC (centres undefined)	.	.	-31%	.	.	.
O=C(c1ccccc1O)N(Cc1cccs1)Cc1cccs1	.	.	-22%	.	.	.
O=C(Nc1ccc2c(c1)OCO2)c1cnc2n(c1=O)CCS2	25%	7	-12%	?	0	11%
CC1=NN(C(N)=S)C(=O)C1N=Nc1c(Cl)cc([N+](=O)[O-])cc1Cl (centres undefined)	?	.	28µM*	25µM*	?	40µM*
